We go through 40 molecules from PubChem BioAssay AID1053180 (Broad Institute, 2014).

Where “and” joins values, the source holds several entries; their conditions need not be identical. Identical values can stand only once. In all, about 9,600 compounds went through this assay and about 20 (0.2%) were called active. This is one part of a sample in which actives are shown more often than they occur.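 Rule for the calls: active = highest normalized replicate activity of 15 or more, or at least half the replicates reach 15 or more; inactive = neither condition met.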 Some compounds were tested as several samples or in several runs, with calls that do not always agree.

This assay in a line: Pax4 mRNA upregulation in alpha cells – RT-PCR, mouse alpha TC1 cells, single point, primary screen (AID 1053180).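 Note: Pax4 Ct normalized to GAPDH with activation seen as lower delta delta Ct; plate controls were plate neutral control wells for no effect and Pax4 plasmid positive control for full effect.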 The note with it: Pax4 mRNA qPCR, 6 days, at 10 µM, stronger effect = higher value, 100% = Pax4 plasmid added at qPCR.
Consider `C/C=C/c1ccc(C2[C@H]3CNC[C@@H]2N3C(=O)Nc2ccc(C(F)(F)F)cc2)cc1` (stereo not given in full), for which the activation was 0.016% (inactive) and 0.0105% (inactive).
Regarding `C[C@H](NC(=O)C[C@@H]1C=C[C@H](NC(=O)c2cccnc2)[C@@H](CO)O1)c1ccccc1`, the activation was 0.001% (inactive).
`Cn1cnc(S(=O)(=O)N[C@H]2CC[C@H](CC(=O)NCC3CCCCC3)O[C@@H]2CO)c1`: the activation was -0.0005% (inactive).
Regarding `N#C[C@@H]1[C@H](c2ccccc2C2=CCCCC2)[C@H](CO)N1C(=O)CN1CCOCC1`, the activation was 0% (inactive).
With `C[C@H](CO)N1C[C@H](C)[C@@H](CN(C)Cc2ccc(-c3ccccc3)cc2)Oc2c(NS(C)(=O)=O)cccc2C1=O`, the activation is -0.001% (inactive).
Consider `CCN1CC(=O)N2[C@@H](CO)[C@H](c3ccc(Br)cc3)[C@@H]2C1`, for which the activation was 0% (inactive).
The value for `CN1c2ccc(-c3ccccc3)cc2[C@@H]2[C@@H](CCN2C(=O)NC2CCCCC2)[C@H]1CO` was 0.001% (inactive); that for `Cc1ccc(S(=O)(=O)N2C[C@H]3[C@@H](c4ccccc42)[C@@H](CO)N3Cc2cccnc2)cc1` was 0.002% (inactive); that for `CN(C)c1ccc2c(c1)[C@@H]1C[C@@H](CC(=O)NC3CCCCC3)O[C@@H](CO)[C@@H]1O2` was 0.029% (inactive).
The value for `C[C@@H]1CNC(=O)[C@H](Cc2ccc(C(F)(F)F)cc2)CCn2nncc2COC1` was 0.259% (inactive).
With `CC(C)CC#Cc1ccc([C@H]2[C@@H](CO)N3CCCCN(C(=O)Nc4ccccc4)C[C@@H]23)cc1`, the activation was 0.0025% (inactive).
Consider `C(=C\c1ccc(C2[C@@H]3CN(Cc4ccc5c(c4)OCO5)C[C@H]2N3)cc1)/c1ccccc1` (stereo not given in full), for which the activation was 10.3% (active) and 0.0555% (inactive).
Turning to `CN1C(=O)c2cc(NC(=O)c3cnccn3)ccc2OC[C@@H]2O[C@H](CC(=O)NCC3CCCCC3)CC[C@@H]21`, the activation is 0.05% (inactive).
Regarding `CO[C@@H](CN(C)C(=O)c1ccc2c(c1)OCO2)[C@@H](C)CN([C@H](C)CO)S(=O)(=O)c1ccc(Cl)cc1`, the activation was 0.019% (inactive).
With `CO[C@H]1CN(C)C(=O)c2cc(NC(=O)CC(F)(F)F)ccc2OC[C@@H](C)N(CC2CC2)C[C@@H]1C` the figure was -0.0005% (inactive); with `C[C@@H]1CN([C@H](C)CO)C(=O)c2ccccc2-c2ccccc2CO[C@@H]1CN(C)Cc1ccc2c(c1)OCCN2C`, 0.075% (inactive); with `COc1ccc2c3c(n(C)c2c1)[C@H](CO)N(CC1CC1)CC31CN(C(=O)c2ccc3c(c2)OCO3)C1`, 0.0045% (inactive).
As for `O=C(C1CCOCC1)N1CC(=O)N2[C@H](C1)[C@@H](c1ccc(-c3cccnc3)cc1)[C@@H]2CO`, the activation is 0% (inactive).
As for `COCC(=O)Nc1ccc2c(c1)[C@H]1C[C@@H](CC(=O)N[C@@H](C)c3ccccc3)O[C@@H](CO)[C@H]1O2`, the activation is 0.004% (inactive).
Consider `CN1C(=O)c2cc(NC(=O)C3CCOCC3)ccc2OC[C@@H]2O[C@H](CC(=O)NCCc3ccncc3)CC[C@H]21`, for which the activation is 0.0015% (inactive).
For `C[C@H]1CN([C@@H](C)CO)C(=O)Cc2cc(NC(=O)C3CCCCC3)ccc2O[C@H]1CN(C)Cc1ccc(Cl)c(Cl)c1`, the activation was 0.106% (inactive).
As for `CN(C)C(=O)C[C@H]1C[C@@H]2c3cc(NC(=O)Nc4ccc(F)cc4)ccc3O[C@@H]2[C@@H](CO)O1`, the activation is 0.013% (inactive).
`O=C(C[C@H]1CC[C@@H]2[C@H](COC[C@H](O)CN2Cc2ccc3c(c2)OCO3)O1)N1CCCCC1`: the activation is 0.002% (inactive).
As for `COc1ccc2c3c([nH]c2c1)[C@H](CO)N(Cc1ccccc1F)CC31CN(CC2CC2)C1`, the activation was 0.011% (inactive).
For `O=C(C[C@@H]1C[C@@H]2c3cc(NS(=O)(=O)c4ccc(F)cc4)ccc3O[C@@H]2[C@@H](CO)O1)N1CCc2ccccc2C1`, the activation is 0.011% (inactive).
With `COc1ccc2c3c([nH]c2c1)[C@H](CO)N(C(=O)Nc1ccc(F)cc1)CC31CN(S(=O)(=O)c2ccc(C)cc2)C1`, the activation was 0.006% (inactive).
On to `O=C(C[C@@H]1CC[C@@H]2[C@H](COC[C@@H](O)CN2CCC(F)(F)F)O1)NCc1ccc2c(c1)OCO2`, for which the activation was -0.005% (inactive).
The value for `COc1ccccc1NC(=O)N1CC(=O)N2[C@H](CO)[C@@H](c3ccc(C#CC(C)C)cc3)[C@@H]2C1` was 0.007% (inactive); that for `CO[C@@H]1CN(C)C(=O)c2ccc(NC(=O)c3ccccc3F)cc2OC[C@H](C)N(C)C[C@H]1C` was 0.0025% (inactive); that for `C[C@H](CO)N1C[C@H](C)[C@@H](CN(C)Cc2ccccc2)Oc2c(NC(=O)Cc3cn(C)c4ccccc34)cccc2C1=O` was 13.8% (active).
With `CCS(=O)(=O)Nc1ccc2c(c1)C(=O)N(C)C[C@H](OC)[C@@H](C)CN(C(=O)c1ccc3c(c1)OCO3)[C@@H](C)CO2` the figure was 0% (inactive); with `O=C1Nc2ccccc2OCc2cn(nn2)CC[C@H]1Cc1ccc(-c2ccccc2)cc1`, 0.059% (inactive); with `COc1cccc(S(=O)(=O)N[C@H]2CC[C@@H](CC(=O)NC3Cc4ccccc4C3)O[C@@H]2CO)c1`, 0.0015% (inactive).
The value for `c1cc(-c2ccc(C3[C@@H]4CN(Cc5nccs5)C[C@H]3N4)cc2)ccn1` (stereo not given in full) was 0.0255% (inactive); that for `CCCC(=O)N1CC2(C1)CN(C(=O)c1ccc(F)cc1)[C@H](CO)c1[nH]c3cc(OC)ccc3c12` was 0.003% (inactive).
In the case of `COc1ccc2c3c(n(C)c2c1)[C@@H](CO)N(C)CC31CCN(C(=O)c2ccc3c(c2)OCO3)CC1`, the activation is 0.0125% (inactive).
On to `COc1ccc(-c2ccc(C3[C@@H]4CN(S(=O)(=O)c5ccccc5C)C[C@H]3N4)cc2)cc1` (stereo not given in full), for which the activation is 0.369% (inactive) and 0.0145% (inactive).
Take `CNC[C@H]1Oc2cc(C#Cc3ccccc3OC)ccc2S(=O)(=O)N([C@@H](C)CO)C[C@@H]1C`: the activation was 0.371% (inactive).
`O=C(C[C@H]1C[C@@H]2c3cc(NC(=O)NC4CCCC4)ccc3O[C@@H]2[C@@H](CO)O1)NCc1ccccc1F`: the activation was 0.0035% (inactive).
Turning to `O=C1CN(S(=O)(=O)c2cccc(F)c2)C[C@@H]2[C@@H](c3ccc(C4=CCCC4)cc3)[C@H](CO)N12`, the activation was 0.006% (inactive).
